Measurements taken from PubChem BioAssay AID1159580 (chemical genetic matrix, 2015).
Values joined by “and” are separate entries in the source; they are usually repeats but may differ in a detail not shown here. Identical values can stand only once. About 2,000 (36%) of roughly 5,500 compounds were called active. About 18% were inconclusive and are not listed. No stated cut-off is given here; in the data, active means normalized growth mostly below about 0.91 (no sharp cut-off); inconclusive means no clear call, values can overlap the other calls; inactive means mostly above about 0.92. The list shows a part of the results.

Assay: chemical genetic growth profiling, strain panel (AID 1159580);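 further: tested at 20 µM; growth read once vehicle control cultures reached saturation at 30 °C; 1 = growth at the plate median or of vehicle wells; lower values mean less growth of the strain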
Conditions: growth OD

Measured: normalized growth

NCCc1ccc(O)c(O)c1
inactive: S. cerevisiae deletion strains, locus YJL187C, strain SWE1 (second series), active compounds read low 0.965 | S. cerevisiae deletion strains, locus YJR043C, strain POL32, active compounds read low 1.03 | S. cerevisiae deletion strains, locus YJR066W, strain TOR1, active compounds read low 0.958 and 0.96 | S. cerevisiae deletion strains, locus YJR075W, strain HOC1, active compounds read low 0.98 and 0.981 | S. cerevisiae deletion strains, locus YKL009W, strain mrt4, active compounds read low 0.964 | S. cerevisiae deletion strains, locus YKL068W, active compounds read low 0.981 | S. cerevisiae deletion strains, locus YKL085W, strain MDH1 (second series), active compounds read low 0.994 | S. cerevisiae deletion strains, locus YKL085W, strain MDH1, active compounds read low 0.994 | S. cerevisiae deletion strains, locus YKL160W, strain elf1, active compounds read low 1 | S. cerevisiae deletion strains, locus YKR001C, strain vps1, active compounds read low 0.995 | S. cerevisiae deletion strains, locus YKR026C, strain gcn3, active compounds read low 1 | S. cerevisiae deletion strains, locus YKR091W, strain srl3, active compounds read low 1.01 | S. cerevisiae deletion strains, locus YLL001W, strain dnm1, active compounds read low 0.983 | S. cerevisiae deletion strains, locus YLL026W, active compounds read low 1 | S. cerevisiae deletion strains, locus YLL041C, strain sdh2, active compounds read low 0.991 | S. cerevisiae deletion strains, locus YLR027C, strain aat2, active compounds read low 1.01 | S. cerevisiae deletion strains, locus YLR039C, strain RIC1, active compounds read low 0.99 | S. cerevisiae deletion strains, locus YLR058C, strain SHM2, active compounds read low 0.985 | S. cerevisiae deletion strains, locus YLR102C, strain apc9, active compounds read low 0.992 | S. cerevisiae deletion strains, locus YLR113W, strain HOG1, active compounds read low 1.07 and 1.04 | S. cerevisiae deletion strains, locus YLR221C, strain rsa3, active compounds read low 0.982 | S. cerevisiae deletion strains, locus YLR258W, strain gsy2, active compounds read low 1 | S. cerevisiae deletion strains, locus YLR262C, strain YPT6 (second series), active compounds read low 0.998 | S. cerevisiae deletion strains, locus YLR262C, strain YPT6, active compounds read low 0.969 | S. cerevisiae deletion strains, locus YLR268W, strain sec22, active compounds read low 1.01 | S. cerevisiae deletion strains, locus YLR320W, strain mms22, active compounds read low 1 | S. cerevisiae deletion strains, locus YLR330W, strain CHS5, active compounds read low 0.998 | S. cerevisiae deletion strains, locus YLR342W, strain FKS1 (second series), active compounds read low 0.981 | S. cerevisiae deletion strains, locus YLR342W, strain FKS1, active compounds read low 0.999 | S. cerevisiae deletion strains, locus YLR357W, strain rsc2, active compounds read low 0.985 | S. cerevisiae deletion strains, locus YLR370C, strain arc18, active compounds read low 1.01 | S. cerevisiae deletion strains, locus YLR371W, strain rom2, active compounds read low 0.992 | S. cerevisiae deletion strains, locus YLR384C, strain iki3, active compounds read low 0.99 | S. cerevisiae deletion strains, locus YLR418C, strain cdc73, active compounds read low 0.999 | S. cerevisiae deletion strains, locus YML016C, strain PPZ1, active compounds read low 0.991 | S. cerevisiae deletion strains, locus YML032C, strain rad52, active compounds read low 1.01 | S. cerevisiae deletion strains, locus YML120C, strain ndi1, active compounds read low 1.01 | S. cerevisiae deletion strains, locus YML124C, strain tub3, active compounds read low 1 | S. cerevisiae deletion strains, locus YMR058W, strain fet3, active compounds read low 1.02 | S. cerevisiae deletion strains, locus YMR078C, strain ctf18, active compounds read low 0.991 | S. cerevisiae deletion strains, locus YMR125W, strain sto1, active compounds read low 1.01 | S. cerevisiae deletion strains, locus YMR129W, active compounds read low 1.01 | S. cerevisiae deletion strains, locus YMR205C, strain PFK2, active compounds read low 1.03 | S. cerevisiae deletion strains, locus YMR223W, strain ubp8, active compounds read low 0.972 | S. cerevisiae deletion strains, locus YMR231W, strain pep5, active compounds read low 1.01 | S. cerevisiae deletion strains, locus YMR307W, strain GAS1, active compounds read low 1.03 | S. cerevisiae deletion strains, locus YNL067W, strain RPL9B, active compounds read low 0.968 | S. cerevisiae deletion strains, locus YNL071W, strain lat1, active compounds read low 1 | S. cerevisiae deletion strains, locus YNL153C, strain GIM3, active compounds read low 0.973 and 0.99 | S. cerevisiae deletion strains, locus YNL175C, strain NOP13, active compounds read low 1 | S. cerevisiae deletion strains, locus YNL183C, strain NPR1, active compounds read low 1 and 0.946 | S. cerevisiae deletion strains, locus YNL197C, strain WHI3, active compounds read low 0.993 | S. cerevisiae deletion strains, locus YNL209W, strain ssb2, active compounds read low 1 | S. cerevisiae deletion strains, locus YNL224C, strain SQS1, active compounds read low 1 | S. cerevisiae deletion strains, locus YNL233W, strain BNI4, active compounds read low 0.984 | S. cerevisiae deletion strains, locus YNL248C, strain rpa49, active compounds read low 0.985 | S. cerevisiae deletion strains, locus YNL250W, strain rad50, active compounds read low 1 | S. cerevisiae deletion strains, locus YNL271C, strain bni1, active compounds read low 0.991 | S. cerevisiae deletion strains, locus YNL298W, strain CLA4, active compounds read low 1 | S. cerevisiae deletion strains, locus YNL307C, strain MCK1, active compounds read low 1 | S. cerevisiae deletion strains, locus YNL322C, strain KRE1 (second series), active compounds read low 0.99 | S. cerevisiae deletion strains, locus YNR049C, strain mso1, active compounds read low 1.01 | S. cerevisiae deletion strains, locus YNR052C, strain pop2, active compounds read low 1.01 | S. cerevisiae deletion strains, locus YOL012C, strain htz1 0.769 | S. cerevisiae deletion strains, locus YOL147C, strain pex11, active compounds read low 0.998 | S. cerevisiae deletion strains, locus YOR001W, strain rrp6, active compounds read low 0.997 | S. cerevisiae deletion strains, locus YOR061W, strain CKA2, active compounds read low 0.993 | S. cerevisiae deletion strains, locus YOR069W, strain VPS5, active compounds read low 0.998 | S. cerevisiae deletion strains, locus YOR080W, strain dia2, active compounds read low 1.01 | S. cerevisiae deletion strains, locus YOR083W, strain WHI5 (second series), active compounds read low 0.984 | S. cerevisiae deletion strains, locus YOR083W, strain WHI5, active compounds read low 1.01 | S. cerevisiae deletion strains, locus YOR106W, strain vam3, active compounds read low 0.981 | S. cerevisiae deletion strains, locus YOR136W, strain idh2, active compounds read low 0.999 | S. cerevisiae deletion strains, locus YOR144C, strain elg1, active compounds read low 0.997 | S. cerevisiae deletion strains, locus YOR184W, strain ser1, active compounds read low 0.995 | S. cerevisiae deletion strains, locus YOR231W, strain MKK1, active compounds read low 1.07 and 1.04 | S. cerevisiae deletion strains, locus YOR265W, strain rbl2, active compounds read low 1.01 | S. cerevisiae deletion strains, locus YOR270C, strain vph1, active compounds read low 1.06 | S. cerevisiae deletion strains, locus YOR290C, strain snf2, active compounds read low 1.01 | S. cerevisiae deletion strains, locus YOR316C, strain cot1, active compounds read low 0.993 | S. cerevisiae deletion strains, locus YPL051W, strain arl3, active compounds read low 0.974 | S. cerevisiae deletion strains, locus YPL055C, strain LGE1, active compounds read low 0.974 | S. cerevisiae deletion strains, locus YPL078C, strain atp4, active compounds read low 1.02 | S. cerevisiae deletion strains, locus YPL106C, strain sse1, active compounds read low 0.968 | S. cerevisiae deletion strains, locus YPL240C, strain hsp82, active compounds read low 1.01 | S. cerevisiae deletion strains, locus YPL256C, strain CLN2, active compounds read low 1.03 and 1.04 | S. cerevisiae deletion strains, locus YPR119W, strain clb2, active compounds read low 0.995 | S. cerevisiae deletion strains, locus YPR141C, strain kar3, active compounds read low 0.969 | S. cerevisiae deletion strains, locus YPR163C, strain tif3, active compounds read low 0.997 | S. cerevisiae deletion strains, locus YPR167C, strain met16, active compounds read low 0.999 | S. cerevisiae deletion strains, strain wtn01, active compounds read low 0.994 | S. cerevisiae strains, strain wild type, active compounds read low 0.993
